Among the data in ChEMBL document CHEMBL1961873, “Compounds: GSK PKIS; Assays: Nanosyn kinase panel” (2012) are inhibition values, retold here.
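Further: mean percent inhibition of TRKC, reported within the GSK PKIS dataset.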

The target in this assay is NT-3 growth factor receptor (Homo sapiens) (UniProt Q16288). The settings on record: at 0.1 µM.
Chain of NT-3 growth factor receptor (Homo sapiens) (Q16288 32-839 limits assumed): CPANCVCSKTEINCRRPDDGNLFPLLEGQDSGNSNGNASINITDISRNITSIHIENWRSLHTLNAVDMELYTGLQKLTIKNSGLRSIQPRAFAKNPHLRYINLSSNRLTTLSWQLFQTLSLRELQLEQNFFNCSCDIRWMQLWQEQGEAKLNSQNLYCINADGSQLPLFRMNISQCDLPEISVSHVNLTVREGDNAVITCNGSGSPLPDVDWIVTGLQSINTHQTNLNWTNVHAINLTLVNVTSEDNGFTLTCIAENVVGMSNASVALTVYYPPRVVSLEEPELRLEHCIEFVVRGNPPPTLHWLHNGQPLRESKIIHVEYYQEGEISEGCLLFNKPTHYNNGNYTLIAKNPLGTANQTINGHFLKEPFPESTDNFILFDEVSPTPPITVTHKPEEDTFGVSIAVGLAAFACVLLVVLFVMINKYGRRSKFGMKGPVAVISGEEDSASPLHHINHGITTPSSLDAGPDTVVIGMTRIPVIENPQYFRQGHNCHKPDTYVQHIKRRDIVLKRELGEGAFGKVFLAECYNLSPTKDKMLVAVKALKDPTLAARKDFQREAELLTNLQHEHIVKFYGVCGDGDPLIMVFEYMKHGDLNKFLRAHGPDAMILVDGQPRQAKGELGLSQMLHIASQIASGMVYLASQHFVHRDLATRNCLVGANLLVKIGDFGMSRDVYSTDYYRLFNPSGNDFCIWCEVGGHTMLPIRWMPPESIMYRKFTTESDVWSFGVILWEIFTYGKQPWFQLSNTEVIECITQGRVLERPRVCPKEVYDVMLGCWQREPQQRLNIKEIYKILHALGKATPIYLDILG
As for `NC(=O)c1ccc(Oc2nccc(-c3c(-c4ccc(F)cc4)ncn3C3CCNCC3)n2)cc1`, the inhibition was found to be 3.1%.

For `Fc1ccc(-c2ncn(CCCN3CCOCC3)c2-c2ccncc2)cc1`, the inhibition was -0.42%.

For `COc1cccc(/C=N/Nc2ncnc3c2cnn3-c2cccc(OC)c2)c1`, the inhibition amounted to 1.57%.

With `N#Cc1ccc(Oc2nccc(-c3c(-c4ccc(F)cc4)ncn3C3CCNCC3)n2)cc1`, the inhibition stood at 2.17%.

In the case of `COc1ccc(-c2ccc3c(NC(=O)C4CC4)n[nH]c3n2)cc1`, the inhibition is -0.49%.

As to `O=C(Nc1n[nH]c2cc(-c3ccccc3)ccc12)C1CC1`, the inhibition came out at 0.77%.

Turning to `COC(=O)Nc1nc2ccc(Sc3ccc(NC(=O)Nc4cc(C(F)(F)F)ccc4F)cc3)cc2[nH]1`, the inhibition was 15.5%.

Turning to `CN(c1ccc(NC(=O)Nc2c(Cl)cccc2Cl)cc1)c1ccnc(Nc2cccc(CS(C)(=O)=O)c2)n1`, the inhibition was 31.7%.

With `O=C1Nc2ccc(I)cc2C1=Cc1cc(Br)c(O)c(Br)c1`, the inhibition amounted to 1.67%.

Regarding `Clc1ccc(CNc2nccc(-c3cnn4ncccc34)n2)cc1`, the inhibition was 0.37%.

Take `C/C(Nc1ccc(S(N)(=O)=O)cc1)=C1/C(=O)Nc2ccccc21`: the inhibition stood at 17.4%.

As for `CCc1nccc2c1nc(-c1nonc1N)n2CC`, the inhibition worked out at 0.15%.

As for `NC(=O)c1cc(-c2ccncc2)cc(-c2ccccc2)c1N`, the inhibition was 3.19%.

Take `COc1cc(Nc2ncc(-c3ccccc3)o2)cc(OC)c1OC`: the inhibition was determined as 2.64%.

`NS(=O)(=O)c1ccc(N/N=C2\C(=O)Nc3ccc(-c4cnco4)cc32)cc1`: the inhibition came out at 13.3%.

With `COc1cc2ncn(-c3cc(OCCc4ccccc4)c(C(N)=O)s3)c2cc1OC`, the inhibition came to 2.85%.

For the compound `Cc1nnc(-c2ccc(C)c(-c3ccc(C(=O)NCc4ccc(Cl)cc4)cc3)c2)o1`, the inhibition was determined as 2.79%.

As for `C#Cc1cccc(Nc2ncnc3ccc(OCCCCNCCS(C)(=O)=O)cc23)c1`, the inhibition turned out to be 3.6%.

As for `COc1cccc(-n2cnc3c(N/N=C/c4ccncc4)ncnc32)c1`, the inhibition was 0.58%.

With `COc1ccc2cc(-c3c(-c4ccncc4)nc(-c4ccc(S(C)(=O)=O)cc4C)n3C)ccc2c1`, the inhibition was determined as 2.38%.

Consider `COc1ccc2ncn(-c3cc(O[C@H](C)c4ccccc4Cl)c(C(N)=O)s3)c2c1`, for which the inhibition came to 4.36%.

For the compound `O=C1NC(=O)C(c2cccc(Cl)c2)=C1Nc1ccc(Cl)c(C(=O)O)c1`, the inhibition was determined as 1.02%.

As for `CN1CCN(CCCNc2nc3ccc(Oc4ccc(NC(=O)Nc5cc(C(F)(F)F)ccc5F)cc4)cc3[nH]2)CC1`, the inhibition amounted to 4.05%.

As for `C[C@@H](Oc1cc(-n2cnc3ccc(OC4CCN(C)CC4)cc32)sc1C(N)=O)c1ccccc1Cl`, the inhibition turned out to be 2.56%.

On to `c1ccc(Oc2ccc(Nc3ncc(-c4ccccc4)o3)cc2)cc1`, for which the inhibition is 0.46%.

`CN(C)CCCNc1nccc(-c2c(-c3ccc(F)cc3)nn3cc(C(F)(F)F)ccc23)n1`: the inhibition worked out at 2.89%.

On to `COc1cc2ncn(-c3cc(OCc4ccccc4C(F)(F)F)c(C(C)=O)s3)c2cc1OC`, for which the inhibition came out at 0.64%.

In the case of `COc1ccc2cc(-c3c(-c4ccncc4)nc(-c4ccc([S+](C)[O-])cc4C)n3C)ccc2c1` (centres undefined), the inhibition is -0.79%.

Regarding `Fc1ccc(-c2ncn(C3CCNCC3)c2-c2ccnc(Oc3ccc4c(c3)OCO4)n2)cc1`, the inhibition amounted to 4.02%.

Consider `NC(=O)c1cc(-c2ccc(F)cc2)cc(-c2ccncc2)c1N`, for which the inhibition turned out to be 3.87%.

As to `CCC(=O)Nc1ccc(C)c(-c2ccc(C(=O)NCC3CC3)cc2)c1`, the inhibition is 2.19%.

Take `c1ccc(-c2n[nH]cc2-c2ccnc(-c3ccc(OCCN4CCOCC4)cc3)c2)nc1`: the inhibition was 1.29%.

`O=C(NCC1CC1)c1ccc(-c2cccc(C(=O)NC3CC3)c2)cc1`: the inhibition came out at 2.02%.

Take `NC(=O)Cc1ccccc1Oc1nccc(-c2c(-c3ccc(F)cc3)ncn2C2CCNCC2)n1`: the inhibition stood at 0.22%.

For orientation: inhibition means the change of the read-out against control, counted positive when it falls.
